Consider 15 molecules from PubChem BioAssay (NCI).

The panel holds about 83,000 compounds, 20% with a hit somewhere; the sample as a whole holds those more often.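 Interpretation: 100, growth as untreated; towards 0, rising growth inhibition; 0, no net growth; 0 to -100, cell death. Compounds scoring below 10 were considered active.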 Unmarked numbers belong to inactive results. Active and inactive are the calls of the source.

The subject of the assay is RXF 393 renal. As to the kind of experiment: NCI-60 one-dose screen, 48 h (100 = growth as untreated, 0 = no growth, -100 = all killed). To be noted: 10 µM unless noted.
As for `C(=C1c2ccccc2-c2ccccc21)c1ccncc1`, the growth is 72.3%.
Next, `COc1ccc(/C=C2/SC(=Nc3c(C)nn(-c4ccccc4)c3N)NC2=O)cc1`: 83.6%; `Cc1cc(-c2ccccc2)cc(C)n1`: 117%.
Next, `CCSCC1CC(O)(c2ccccc2)C(c2ccccc2)C(c2ccc(Cl)cc2)O1` (stereo not given): -30.9% (active); `Cc1[nH]cnc1/C=C1\SC(N2CCCCC2)=NC1=O`: 96.3%.
For `C[N+]1(C)C2CC[C@@H]1CC(OC(=O)C(O)c1ccccc1)C2` (stereo not given in full), the growth was 111%.
Regarding `CN(C)CCCN=c1cc2c(=O)n(CCCN(C)C)c(=O)c3c(NCCCN(C)C)cc4c(O)n(CCCN(C)C)c(=O)c1c4c3-2`, the growth is -68.3% (active).
For the molecule `CCOC(=O)Nc1ccc2c3c(cccc13)-c1ccccc1-2`, the growth was 57.9%.
Next, `CSc1nc2nc3c(nc2c(=O)n1C)C(=O)c1ccccc1C3=O`: -79.3% (active).
In the case of `O=C1/C(=C\c2coc3ccccc3c2=O)c2ccccc2N1c1c(Cl)cccc1Cl`, the growth was 44.1%.
Next, `O=C(Oc1cccc2ccccc12)c1ccccc1C(=O)c1ccccc1`: 98.3%.
With `O=C1N=C(N2CCOCC2)S/C1=C\c1cn(-c2ccccc2)nc1-c1ccccc1`, the growth was 51.8%.
As to `Cn1c(N2N=C(c3ccc(Cl)cc3)CC2c2ccccc2)nc(-c2ccccc2)c(C#N)c1=O` (stereo not given), the growth was 96.4%.
Consider `O=C(O)CNC(=O)C1(N2C(=O)c3ccccc3C2=O)CCCC1`, for which the growth is 95.7%.
Take `c1ccc(CN=C(NCc2ccccc2)NCc2ccccc2)cc1`: the growth is 91.7%.
